Growth data for 40 compounds are collected here from PubChem BioAssay (NCI).

Molecules are shown by their SMILES. About 83,000 compounds went through this panel and 20% of them were active in at least one assay; those are over-represented in the sample as a whole.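 How to read the values: 0–100, growth inhibition (40 = 60% inhibited); 0, no net growth; -100 to 0, cell death (-40 = 40% of starting cells died; -100 = all dead).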 Calls of active or inactive are those of the source.

The test system of this assay is SW-620 colon. Nature of the assay: NCI-60 one-dose screen, 48 h (100 = growth as untreated, 0 = no growth, -100 = all killed). Conditions: 10 µM unless noted. How it is done: Growth inhibition of the SW-620 human tumor cell line is measured as a screen for anti-cancer activity. Cells are grown in 96 well plates and exposed to the test compound for 48 hours. Compounds are tested at a single concentration, which is 10^-5 M for most compounds. The reported endpoint is percent growth (GI% or GIPRCNT), where numbers from 0 - 100% represent growth inhibition, and numbers from -100% - 0 represent cell death. For example, a value of 40 represents 60% growth inhibition. A value of 0 means no net growth occurred over the course of the experiment. A value of -40 indicates 40% of cells at the beginning of the experiment died by the end of the experiment. A value of -100 means all cells are dead at the end of the experiment.
NCI-60 Human Tumor Cell Lines Screen was performed using the standard one-dose NCI protocol, which is described in more detail at https://dtp.cancer.gov/discovery_development/nci-60/default.htm.
Compounds with GIPRCNT values below 10 were considered active. Activity score was based on GIPRCNT using the following formula: […]
Score is 0 for GIPRCNT values of 100 or above, 50 for GIPRCNT values of 0, and 100 for GIPRCNT values of -100.
In the case of `CCOc1cc2ncc(C#N)c(Nc3ccc(OCc4ccccn4)c(Cl)c3)c2cc1NC(=O)/C=C/CN(C)C`, the growth was -63.9% (active). Next, `N[C@@H]1CCCN(c2c(/C=C3\SC(=O)NC3=O)cccc2-c2ccccc2)C1`: 60.3% (inactive). As to `CS(=O)(=O)CCNCc1ccc(-c2ccc3ncnc(Nc4ccc(OCc5cccc(F)c5)c(Cl)c4)c3c2)o1`, the growth was -56.1% (active).

Turning to `Cc1cc(Nc2ncnc3ccc(NC4=NC(C)(C)CO4)cc23)ccc1Oc1ccn2ncnc2c1`, the growth was 18.2% (inactive).

Take `Cc1nc(N)sc1-c1ccnc(Nc2ccc(N3CCOCC3)cc2)n1`: the growth is 41.4% (inactive). As to `C=CCCCOC1[C@H](OCc2ccccc2)C(OCc2ccccc2)C(OC)O[C@@H]1CNC(=O)c1cccc(I)c1` (stereo not given in full), the growth is 32.6% (inactive). In the case of `Cn1ccnc1C(=O)/C=C/c1ccc(CC(=O)Nc2ccc(C(F)(F)F)cc2)cc1`, the growth was 7.25% (active). For the compound `Cc1ccc(-c2nc3ccc(Cl)cn3c2NC2CCCCC2)o1`, the growth was 82.9% (inactive). Under `Nc1nc(N)c2cc(CNc3ccc(C(=O)NC(CC(=O)O)C(=O)O)cc3)ccc2n1` (stereo not given) stands 25.2% (inactive); under `O=C(Cn1c(=O)ccn(CCCCCCCCOc2ccc(Br)cc2)c1=O)Nc1ccc(Oc2ccc(Cl)cc2)cc1`, 73% (inactive).

As to `Clc1ccc2c(NCCNc3nc(N4CCCC4)nc4ccccc34)ccnc2c1`, the growth is 5.27% (active). As to `NS(=O)(=O)c1ccc(CCN2C(=O)/C(=C\c3ccc(Cl)cc3)C=C2c2ccc3ccccc3c2)cc1`, the growth is 106% (inactive). As for `COc1ccc(C(=O)c2cc(OC)c(OC)c(OC)c2)cc1/C=C/C(=O)c1ccc(F)cc1`, the growth was 9.38% (active). Next, `CC/C=C\C[C@H]1C/C=C2/C(=O)C=C[C@@H]2C/C=C\CCCC(=O)O1`: -51% (active).

For `COc1cc2ncnc(Nc3ccc(O)cc3)c2cc1OC`, the growth is 112% (inactive). Regarding `CCc1nc2cc(/C=C/C(=O)NO)c(F)cc2c(=O)n1CCc1ccccc1`, the growth is 18.4% (inactive).

With `Cc1cc2c(-c3nc4ccccn4c3Nc3cccc4ccccc34)c(O)c(O)cc2c(O)c1-c1c(C)cc2c(-c3nc4ccccn4c3Nc3cccc4ccccc34)c(O)c(O)cc2c1O`, the growth is 23.9% (inactive). Next, `Cc1ccc(NC(=O)NC(=O)CSc2nc3ccccc3nc2C)cc1`: 78.3% (inactive); `Cc1c(Cn2c(C)nc3c(C(=O)O)cc(N4CCOCC4)cc32)cccc1C(F)(F)F`: 102% (inactive). For `CC1=CC2c3oc(-c4ccccc4)c(C(=O)c4ccccc4)c3CNC2C=C1` (stereo not given), the growth was 97.1% (inactive). Regarding `O=C(NC[C@H](O)CO)c1ccncc1Nc1ccc(I)cc1F`, the growth is 17.4% (inactive). With `Brc1ccc([I+]c2ccc(Br)cc2)cc1`, the growth was 17.8% (inactive).

Regarding `O=C1NC(=O)/C(=C/c2ccc3nccc(-c4ccncc4)c3c2)S1`, the growth was 1.44% (active). Next, `O=C1C=CC2(NN=C(c3ccccc3)N2c2cccc(Cl)c2)c2cccc(O)c21` (stereo not given): 82% (inactive); `Cc1ccc(N)cc1CN1C(=O)c2ccccc2C1=O`: 108% (inactive). Consider `NC(=O)c1n[nH]n2c1nc(=O)c1c3c(sc12)CCCC3`, for which the growth was 100% (inactive). In the case of `COc1cc(C2CC(c3ccc(Cl)cc3)=NN2c2ccc(Cl)cc2)cc(OC)c1OC` (stereo not given), the growth is 96.6% (inactive). As to `C=CCCCC(=O)CCC(=O)OCC1O[C@@H](O[C@@H]2C(O)[C@@H](OC(C)=O)C(C)O[C@H]2O[C@H](CC=C)CCCCC)C(O)[C@@H](OC(=O)/C(C)=C/C)[C@@H]1OC(=O)/C=C/c1ccccc1` (stereo not given in full), the growth was 30.6% (inactive). For the compound `Cn1cc(-c2[nH]c3cc(NC(=O)[C@H](N)C4CCCCC4)cc4c3c2C=NNC4=O)cn1`, the growth was -31.8% (active). `CCc1cnn2c(NCc3ccc[n+]([O-])c3)cc(N3CCCC[C@H]3CCO)nc12`: the growth was -4.01% (active). Under `Cc1ccc(-c2cc3c(SCC(=O)Nc4cc(C(F)(F)F)ccc4Cl)nccn3n2)cc1` stands 18.2% (inactive); under `O=CC(OC(=O)c1ccccc1)C(OC(=O)c1ccccc1)C(COC(c1ccccc1)(c1ccccc1)c1ccccc1)OC(=O)c1ccccc1` (stereo not given), -37.6% (active); under `O=C(O)c1ccc(Nc2ncc3c(n2)-c2ccc(Cl)cc2C(c2c(F)cccc2F)=NC3)cc1`, 35.4% (inactive). As for `Nc1c2c(c(O)c3c1=C(CO)C=N3)=NCCS2=O` (stereo not given), the growth was -18% (active). In the case of `CCCCCC(=O)OCc1ccc(Cl)c(Cl)c1`, the growth is 109% (inactive). Under `COc1cnc2c(c1)C(=O)c1c-2n(CCCN2CCOCC2)c(=O)c2cc(Cl)ccc12` stands 21.3% (inactive); under `Cc1cc(Nc2cc(N3CCN(C)CC3)nc(Sc3ccc(NC(=O)C4CC4)cc3)n2)n[nH]1`, 19.3% (inactive). Consider `N#Cc1cc2[nH]c3ccc(OC(F)(F)F)cc3c2oc1=O`, for which the growth is 71.6% (inactive).

Regarding `CC(C)[C@@H](C)/C=C/[C@@H](C)[C@H]1CCC2=C3C=CC4=CC(=O)CC[C@]4(C)[C@H]3CC[C@@]21C`, the growth is 109% (inactive). Under `CC1CCC(n2cnc3c(Cl)ncnc32)O1` (stereo not given) stands 106% (inactive).
